Experimental data reported in PubChem BioAssay (EPA / NIEHS).
Active and inactive are the calls of the source. Rule for the calls: active = hit-call score of the fitted dose curve at least 0.9, where 1 is the maximum; inactive = score below 0.9.

Assays:
Settings in all cases: primary human HUVEC with PBMC; actives raise or lower the signal
[1] = read-out: Interleukin-1 alpha (IL1a), IL1A (gene 3552); experiment: BSK_LPS_IL1a: BioMAP Diversity Plus: LPS Assay for Interleukin-1 alpha (IL1a) Biomarker Activity (AID 2283080)
Procedure, shortened: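 Human umbilical vein endothelial cells co-cultured with PBMC and stimulated with LPS; IL-1a measured by ELISA 24 h after dosing. Bidirectional fitting against DMSO; cytotoxicity checked by SRB staining in parallel cultures.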

[2] = read-out: Monocyte Chemoattractant Protein-1 (MCP1), CCL2 (gene 6347); experiment: BSK_LPS_MCP1: BioMAP Diversity Plus: LPS Assay for Monocyte Chemoattractant Protein-1 (MCP1) Biomarker Activity (AID 2283081);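 for AC50: secreted MCP-1 protein quantified by ELISA in culture supernatant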
Procedure, shortened: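 Human umbilical vein endothelial cells co-cultured with PBMC, LPS-stimulated; secreted MCP-1 measured by ELISA 24 h after compound addition. Bidirectional curve fitting against DMSO baseline; SRB total-protein staining in parallel cultures for cytotoxicity.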

[3] = BSK_LPS_PGE2: BioMAP Diversity Plus: LPS Assay for Prostaglandin E2 (PGE2) Biomarker Activity (AID 2283082);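 for AC50: secreted prostaglandin E2 measured by ELISA in LPS-stimulated co-culture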
Procedure, shortened: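 HUVEC plus PBMC co-culture stimulated with LPS; secreted PGE2 quantified by ELISA 24 h after chemical dosing. Activity fitted bidirectionally against DMSO as negative control and baseline; parallel SRB total-protein staining served as cytotoxicity check.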

[4] = read-out: Macrophage colony-stimulating factor (MCSF), CSF1 (gene 1435); experiment: BSK_LPS_MCSF: BioMAP Diversity Plus: LPS Assay for Macrophage colony-stimulating factor (MCSF) Biomarker Activity (AID 2283083)
Procedure, shortened: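 HUVEC–PBMC co-culture, M-CSF measured by ELISA 24 h after chemical dosing. Fitted in both directions relative to DMSO as negative control; overt cytotoxicity assessed by SRB total-protein staining in parallel cultures.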

[5] = read-out: Tissue Factor, F3 (gene 2152); experiment: BSK_LPS_TissueFactor: BioMAP Diversity Plus: LPS Assay for Tissue Factor Biomarker Activity (AID 2283084)
Procedure, shortened: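 Human umbilical vein endothelial cells co-cultured with PBMC were dosed with compound. Cell-surface CD142 was measured by ELISA 24 h later. Activity was fitted bidirectionally against DMSO, with SRB total-protein staining in parallel cultures for cytotoxicity.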

[6] = read-out: Tumor necrosis factor (Homo sapiens) (UniProt P01375); experiment: BSK_LPS_TNFa: BioMAP Diversity Plus: LPS Assay for Tumour Necrosis Factor alpha (TNFa) Biomarker Activity (AID 2283085);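 for AC50: TNFa protein level quantified by ELISA in the co-culture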
Procedure, shortened: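 Human umbilical vein endothelial cells co-cultured with PBMC were exposed to test chemical and TNFa measured by ELISA 24 h after dosing. Bidirectional curve fitting was done relative to DMSO as negative control and baseline.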

[7] = read-out: Vascular cell adhesion molecule 1 (VCAM1), VCAM1 (gene 7412); experiment: BSK_LPS_VCAM1: BioMAP Diversity Plus: LPS Assay for Vascular cell adhesion molecule 1 (VCAM1) Biomarker Activity (AID 2283086)
Procedure, shortened: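 Human umbilical vein endothelial cells co-cultured with peripheral blood mononuclear cells under LPS stimulation were exposed to test chemical for 24 h. VCAM-1 levels were then measured by ELISA, with bidirectional curve fitting relative to DMSO as negative control and baseline.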

CD38, CD38 (gene 952) = experiment: BSK_SAg_CD38: BioMAP Diversity Plus: SAg Assay for CD38 Biomarker Activity (AID 2283087)
Procedure, shortened: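 Fluorescence ELISA of cell-surface CD38 served as the read-out, with either increase or decrease fitted against DMSO controls. Cells were a human umbilical vein endothelium plus PBMC co-culture under SEB/TSST-1 stimulation, measured 24 h after dosing.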

CD40, CD40 (gene 958) = experiment: BSK_SAg_CD40: BioMAP Diversity Plus: SAg Assay for CD40 Biomarker Activity (AID 2283088)
Procedure, shortened: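 HUVEC plus PBMC co-culture, superantigen-activated, with CD40 read by ELISA 24 h after dosing. Curves fitted in both directions against DMSO. Overt cytotoxicity checked by parallel SRB total-protein staining.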

CD69, CD69 (gene 969) = experiment: BSK_SAg_CD69: BioMAP Diversity Plus: SAg Assay for CD69 Biomarker Activity (AID 2283089);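 for AC50: cell surface CD69 protein quantified by ELISA with fluorescence detection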
Procedure, shortened: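 ELISA, fluorescence read-out: CD69 on human umbilical vein endothelial cell + PBMC co-culture, 24 h post-dosing. Gain or loss of signal fitted bidirectionally against DMSO baseline.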

Chain of Tumor necrosis factor (Homo sapiens) (P01375 whole entry, looked up): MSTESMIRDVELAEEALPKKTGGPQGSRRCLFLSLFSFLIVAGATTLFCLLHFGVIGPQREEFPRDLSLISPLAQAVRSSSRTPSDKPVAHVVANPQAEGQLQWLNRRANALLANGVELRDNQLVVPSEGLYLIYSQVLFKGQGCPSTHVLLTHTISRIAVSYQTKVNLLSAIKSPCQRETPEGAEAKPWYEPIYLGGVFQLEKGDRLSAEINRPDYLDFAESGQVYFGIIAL

SMILES	outcome [1]	outcome [2]	outcome [3]	outcome [4]	outcome [5]	outcome [6]	outcome [7]	AC50 (CD38, CD38 (gene 952))	AC50 (CD40, CD40 (gene 958))	AC50 (CD69, CD69 (gene 969))	outcome (CD38, CD38 (gene 952))	outcome (CD40, CD40 (gene 958))	outcome (CD69, CD69 (gene 969))	AC50 [4]	AC50 [6]	AC50 [7]	AC50 [1]	AC50 [2]	AC50 [3]	AC50 [5]
Cn1c(-c2ccccc2)cc(-c2ccccc2)[n+]1C	inactive	inactive	inactive	inactive	inactive	inactive	inactive	2.68 µM (active)	7.51 µM (active)	2.99 µM (active)	–	–	–	–	–	–	–	–	–	–
Nc1cnn(-c2ccccc2)c(=O)c1Cl	inactive	inactive	inactive	inactive	inactive	inactive	inactive	–	–	–	inactive	inactive	inactive	–	–	–	–	–	–	–
Cc1cc(C)nc(Nc2ccccc2)n1	inactive	inactive	inactive	inactive	inactive	inactive	inactive	20 µM (active)	–	–	–	inactive	inactive	–	–	–	–	–	–	–
CCN(CC)c1nc(C)cc(OP(=S)(OC)OC)n1	inactive	inactive	inactive	–	inactive	–	–	20 µM (active)	20 µM (active)	3.97 µM (active)	–	–	–	20 µM (active)	6.51 µM (active)	20 µM (active)	–	–	–	–
CCNC(=O)NC(=O)C(C#N)=NOC	inactive	inactive	inactive	inactive	inactive	inactive	inactive	–	–	–	inactive	inactive	inactive	–	–	–	–	–	–	–
CCCN(CC)CC1COC2(CCC(C(C)(C)C)CC2)O1 (stereo not given)	inactive	inactive	inactive	inactive	inactive	inactive	inactive	14.7 µM (active)	–	–	–	inactive	inactive	–	–	–	–	–	–	–
Nc1c(Cl)c(Cl)nc(C(=O)O)c1Cl	inactive	inactive	inactive	inactive	inactive	inactive	inactive	–	–	–	inactive	inactive	inactive	–	–	–	–	–	–	–
CS(=O)(=O)c1cc(C(F)(F)F)ccc1C(=O)c1cnoc1C1CC1	inactive	inactive	inactive	inactive	inactive	inactive	inactive	5.57 µM (active)	–	–	–	inactive	inactive	–	–	–	–	–	–	–
COc1cc(Cl)c(OC)cc1Cl	inactive	inactive	inactive	inactive	inactive	inactive	inactive	–	–	–	inactive	inactive	inactive	–	–	–	–	–	–	–
COC(=O)NC(=S)Nc1ccccc1NC(=S)NC(=O)OC	inactive	inactive	inactive	–	inactive	inactive	inactive	28.4 µM (active)	–	–	–	inactive	inactive	22.8 µM (active)	–	–	–	–	–	–
CCOc1nc(F)cc2nc(S(=O)(=O)Nc3c(Cl)cccc3Cl)nn12	inactive	inactive	inactive	inactive	inactive	inactive	inactive	–	–	–	inactive	inactive	inactive	–	–	–	–	–	–	–
OC(c1ccc(Cl)cc1)(c1ccc(Cl)cc1)C(Cl)(Cl)Cl	–	–	–	–	–	–	–	29.7 µM (active)	29.9 µM (active)	30 µM (active)	–	–	–	29.5 µM (active)	30.8 µM (active)	29.3 µM (active)	27.4 µM (active)	30.6 µM (active)	17.5 µM (active)	20 µM (active)
CC1(C)C(C(=O)OC(C#N)c2cccc(Oc3ccccc3)c2)C1(C)C (stereo not given)	inactive	inactive	–	inactive	inactive	–	inactive	12.1 µM (active)	14.1 µM (active)	12.2 µM (active)	–	–	–	–	5.68 µM (active)	–	–	–	6.92 µM (active)	–
N#CN=C1SCCN1Cc1ccc(Cl)nc1	inactive	inactive	inactive	inactive	inactive	inactive	inactive	–	–	–	inactive	inactive	inactive	–	–	–	–	–	–	–
C=C(C)CN(CC)c1c([N+](=O)[O-])cc(C(F)(F)F)cc1[N+](=O)[O-]	inactive	inactive	inactive	inactive	inactive	–	–	33.7 µM (active)	–	–	–	inactive	inactive	–	5.11 µM (active)	20 µM (active)	–	–	–	–
CCN(CC)C(=O)C(C)Oc1cccc2ccccc12 (stereo not given)	inactive	inactive	inactive	–	inactive	inactive	inactive	–	–	–	inactive	inactive	inactive	0.274 µM (active)	–	–	–	–	–	–
CCCCOCN(C(=O)CCl)c1c(CC)cccc1CC	–	–	inactive	–	–	–	–	29.4 µM (active)	30.8 µM (active)	18.3 µM (active)	–	–	–	27 µM (active)	35.1 µM (active)	28.2 µM (active)	30.7 µM (active)	31.8 µM (active)	–	30.2 µM (active)
COCC(=O)N(c1c(C)cccc1C)C(C)C(=O)OC (stereo not given)	inactive	inactive	inactive	inactive	inactive	inactive	inactive	–	–	–	inactive	inactive	inactive	–	–	–	–	–	–	–
